Unmarked numbers belong to inactive results. Inconclusive results are not listed. The source made the active and inactive calls. Calls follow the shape of the dose curve; as a rule, active = well fitted curve in the direction sought with a large enough effect; inconclusive = small, poorly fitted or top-dose-only effect, or another doubt; inactive = no such curve, though single readings can be large; an effect the other way counts as inactive or inconclusive.
Test system: not listed separately
Experiment: Cell Viability - LYMP2-001 (AID 921);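 also: cells exposed to compound for 24 h at 37 °C; nearly all actives have a fitted effect of over 70% in size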; also: potency is read from the fitted curve at half-maximal effect;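 as to activity change, negative = cytotoxic: 0% = DMSO only and full inhibition = tetraoctylammonium bromide control wells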
Details: LYMP2-001 lymphoblastoid cell viability; series mostly up to 92.2 µM; activity change, negative = cytotoxic: at the top concentration
Outline: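 Steps: seed 2500 lymphoblastoid cells/well; 5 hr, 37 C; add compound; 24 hr, 37 C; CellTiter-Glo reagent, 30 min room temperature; read luminescence. Concentration-response modeled by Hill equation for AC50.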

Row | Compound | activity change, negative = cytotoxic | Potency
1 | COc1cc(C=O)ccc1O | -7.99% | –
2 | CCCCC(CC)COC(=O)c1ccccc1C(=O)O (stereo not drawn) | -0.566% | –
3 | O=C(Oc1ccccc1)c1ccccc1O | 9.22% | –
4 | Brc1ccccc1-c1ccccc1 | -5.06% | –
5 | CC(C)C(C)(C)C(C)(C)C(C)(C)S | -13.4% | –
6 | Cc1cc(C(C)(C)C)c(O)c(C(C)(C)C)c1 | -19.6% | –
7 | O=C(c1ccccc1)c1ccccc1 | -13.6% | –
8 | C1=CC2C3C=CC(C3)C2C1 (stereo not drawn) | -3.21% | –
9 | CC(C)(c1ccc(O)cc1)c1ccc(O)cc1 | – | inactive
10 | CCCC(=O)c1cc(O)c(O)cc1O | -31.6% | –
11 | Oc1ccccc1 | 2.22% | –
12 | c1ccc2occc2c1 | -38.6% | –
13 | Cc1ccc(O)cc1 | 10.7% | –
14 | OCc1c[nH]c2ccccc12 | -18.9% | –
15 | CCCCCCCCCCCCCCCC[n+]1ccccc1 | – | 10 µM (active)
16 | Nc1c2ccccc2nc2ccccc12 | – | 12.6 µM (active)
17 | O=C(NO)c1ccccc1 | -3.57% | –
18 | Nc1cccc2c(N)cccc12 | 0.423% | –
19 | CC(C)(C)c1ccc(O)c(O)c1 | – | 31.6 µM (active)

Test system: not listed separately
Experiment: Confirmation and Secondary Assay for Modulators of Hemoglobin Beta Chain Splicing at IVS2 705 locus (AID 930);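 also: HeLa cells stably expressing the EGFP-705 splicing reporter; GFP fluorescence per well restored by corrected splicing of the IVS2-705 intron in EGFP; % of control where 0% means no effect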
Details: HeLa EGFP-705 splicing reporter, GFP fluorescence, 48 h; series mostly up to 46.1 µM; activation: at the top concentration
Outline: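 HeLa cells stably carrying EGFP interrupted by mutant beta-globin intron 2 (IVS2-705) treated 2 days at 37C with compound; 500 nM antisense PNA as control. Correct splicing read as total peak GFP intensity per well by laser-scanning cytometry.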

Row | Compound | activation
20 | Nc1ncnc2nc[nH]c12 | 0.325%
21 | CCOC(=O)NNc1nncc2ccccc12 | 3.08%
22 | Cc1ccc2c(Cl)cc(Cl)c(O)c2n1 | 1.17% [at 38.3 µM]
23 | C[N+](C)(C)CCO | 1.76%
24 | Cc1cc(C(C)(C)C)c(O)c(C(C)(C)C)c1 | 2.16% [at 38.3 µM]
25 | CC(NCCC(c1ccccc1)c1ccccc1)c1ccccc1 (stereo not drawn) | 0.565%
26 | O=C(O)/C=C(\CC(=O)O)C(=O)O | 1.06% [at 38.3 µM]
27 | COC(=O)c1c(Cl)c(Cl)c(C(=O)OC)c(Cl)c1Cl | 1.35% [at 38.3 µM]
28 | Cc1ccc(O)cc1 | 2.65%
29 | CC(=O)OCC[N+](C)(C)C | -0.558%
30 | OCc1c[nH]c2ccccc12 | 0.336%
31 | C1N2CN3CN1CN(C2)C3 | 4.86%
32 | CC(=O)OC/C=C(C)/C=C/C=C(C)/C=C/C1=C(C)CCCC1(C)C | -0.875%
33 | CCN(CC)CCOc1ccc(/C(=C(\Cl)c2ccccc2)c2ccccc2)cc1 | 2.7%
34 | NC(N)=NCCCCN=C(N)N | 0.139% [at 38.3 µM]
35 | Nc1c2ccccc2nc2ccccc12 | 3.33%

Molecular target: Muscarinic acetylcholine receptor M1 (Rattus norvegicus) (UniProt P08482)
Experiment: qHTS Assay for Antagonists of Acetylcholine Muscarinic M1 Receptor: Kinetic Measurement of Intracellular Calcium Response (AID 943); also: nearly all actives have a fitted effect of over 75% in size; also: potency is read from the fitted curve at half-maximal effect;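 as to activity change, negative = inhibition: Fluo-4 calcium signal as peak divided by basal fluorescence over 4 min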
Details: M1-expressing cells, kinetic intracellular calcium fluorescence; series mostly up to 35.3 µM; activity change, negative = inhibition: at the top concentration
Outline: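 Antagonism measured as reduction of carbachol-evoked (EC80, 100 nM final) calcium flux in rat M1-CHO cells after 10 min compound exposure. Fluo-4 signal read kinetically; ratio of maximal to basal fluorescence.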

Sequence of Muscarinic acetylcholine receptor M1 (Rattus norvegicus) (P08482 whole entry, looked up): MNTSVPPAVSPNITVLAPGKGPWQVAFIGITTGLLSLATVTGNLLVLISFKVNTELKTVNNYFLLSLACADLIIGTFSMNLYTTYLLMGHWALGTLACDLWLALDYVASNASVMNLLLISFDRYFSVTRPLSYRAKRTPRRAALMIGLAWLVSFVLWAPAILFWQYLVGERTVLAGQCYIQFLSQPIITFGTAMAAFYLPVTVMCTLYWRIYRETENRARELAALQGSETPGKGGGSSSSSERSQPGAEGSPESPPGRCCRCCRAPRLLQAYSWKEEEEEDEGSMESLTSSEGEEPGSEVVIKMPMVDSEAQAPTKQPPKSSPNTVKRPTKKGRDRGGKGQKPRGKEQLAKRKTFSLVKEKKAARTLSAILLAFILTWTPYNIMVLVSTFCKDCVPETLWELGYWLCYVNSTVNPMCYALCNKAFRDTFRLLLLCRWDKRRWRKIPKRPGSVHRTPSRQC

Row | Compound | activity change, negative = inhibition | Potency
36 | O=C1NC(c2cccc([N+](=O)[O-])c2)=CCN1c1ccccc1O | -32.8% | –
37 | O=[N+]([O-])c1ccc(-c2nc(-c3ccc(F)cc3)c(-c3ccncc3)[nH]2)cc1 | -42.3% | –
38 | Brc1ccc([C@H]2CN3CCSC3=N2)cc1 | – | 12.6 µM (active)
39 | CC(C)N(CCC(=O)c1ccc2ccccc2c1)Cc1ccccc1 | 7.44% | –
40 | Cn1cnc2c(NCc3ccccc3)nc(NCCO)nc21 | -14.3% | –

Molecular target: Muscarinic acetylcholine receptor M1 (Rattus norvegicus) (UniProt P08482)
Experiment: qHTS Assay for Antagonists of Acetylcholine Muscarinic M1 Receptor: Measurement of IP-One Response (AID 944); also: nearly all actives have a fitted effect of over 75% in size; also: potency is read from the fitted curve at half-maximal effect
Details: CHO-M1 cells, IP-One HTRF, antagonist mode; series mostly up to 46.1 µM; activity change, negative = inhibition: at the top concentration
Outline: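 IP1 accumulation measured via TR-FRET between d2-IP1 and Eu-cryptate anti-IP1 antibody after carbachol (200 nM, EC80) stimulation for 30 min; rat M1-transfected CHO cells received compound 10 min before agonist.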

Row | Compound | Potency | activity change, negative = inhibition
41 | CN(C)c1cc2c(Nc3ccc4c(cnn4Cc4ccccc4)c3)ncnc2cn1 | 11.2 µM (active) | –
42 | O=C1NC(c2cccc([N+](=O)[O-])c2)=CCN1c1ccccc1O | – | -44.8%
43 | C[N+](C)(C)CCO | – | -39.9%
44 | CC(C)N(CCC(=O)c1ccc2ccccc2c1)Cc1ccccc1 | – | -5.98%
45 | Cn1cnc2c(NCc3ccccc3)nc(NCCO)nc21 | – | -31.1%
46 | NC(N)=NCCCCN=C(N)N | 10 µM (active) | –

Molecular target: Pyruvate kinase (Leishmania mexicana) (UniProt Q27686)
Experiment: qHTS Validation Assay for Inhibitors of Leishmania Mexicana Pyruvate Kinase (AID 945);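 also: 0% = DMSO only neutral control wells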
Details: purified L. mexicana pyruvate kinase, enzyme activity, E451W mutant enzyme; series mostly up to 57.5 µM; activity change, negative = inhibition: at the top concentration
Outline: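 Eight-point qHTS titrations in triplicate, data normalized to DMSO neutral control. Reaction: 0.2 nM LmPYK E451W mutant, 0.5 mM PEP, 0.1 mM ADP, 7 mM MgCl2, pH 7.2, one hour at room temperature; luminescent ATP detection.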

Sequence of Pyruvate kinase (Leishmania mexicana) (Q27686 2-499 E452W): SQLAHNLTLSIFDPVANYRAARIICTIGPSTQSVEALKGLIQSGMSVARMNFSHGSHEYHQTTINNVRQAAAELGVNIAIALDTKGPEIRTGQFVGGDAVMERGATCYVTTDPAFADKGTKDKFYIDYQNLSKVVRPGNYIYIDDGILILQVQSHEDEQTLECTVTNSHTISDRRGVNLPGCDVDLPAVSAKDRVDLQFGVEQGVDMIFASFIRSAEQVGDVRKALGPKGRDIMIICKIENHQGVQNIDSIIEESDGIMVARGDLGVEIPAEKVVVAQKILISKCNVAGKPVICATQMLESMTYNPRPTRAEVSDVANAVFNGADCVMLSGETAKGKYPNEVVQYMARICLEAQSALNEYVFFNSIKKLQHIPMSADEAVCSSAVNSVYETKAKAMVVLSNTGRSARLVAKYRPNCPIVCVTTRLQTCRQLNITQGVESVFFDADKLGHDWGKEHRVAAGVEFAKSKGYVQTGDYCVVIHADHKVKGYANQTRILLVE

Row | Compound | activity change, negative = inhibition
47 | CN(C)c1cc2c(Nc3ccc4c(cnn4Cc4ccccc4)c3)ncnc2cn1 | -5.42%
48 | O=C1NC(c2cccc([N+](=O)[O-])c2)=CCN1c1ccccc1O | 5.04%
49 | O=[N+]([O-])c1ccc(-c2nc(-c3ccc(F)cc3)c(-c3ccncc3)[nH]2)cc1 | -17.3%
50 | Brc1ccc([C@H]2CN3CCSC3=N2)cc1 | 12.3%
51 | COc1ccccc1N1CCN(CCN2C(=O)CC3(CCCC3)CC2=O)CC1 | -8.56%
52 | C[N+](C)(C)CCO | 3.82%
53 | CC(C)N(CCC(=O)c1ccc2ccccc2c1)Cc1ccccc1 | -4.46%
54 | Cn1cnc2c(NCc3ccccc3)nc(NCCO)nc21 | 7.09%
55 | NC(N)=NCCCCN=C(N)N | 4.05%

Test system: not listed separately
Experiment: MultiTox-Fluor Cytotoxicity Assay - LYMP1-001 - Dead Cells (AID 946);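 also: cells exposed to compound for 16 h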; also: potency is read from the fitted curve at half-maximal effect;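 as to cytotoxicity (dead cells): 0% = DMSO and 100% = tetraoctylammonium bromide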
Details: LYMP1-001 lymphoblastoid cells, dead-cell protease fluorescence; series mostly up to 92.2 µM; cytotoxicity (dead cells): at the top concentration
Outline: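 LYMP1-001 lymphoblastoid cells (2500/well) treated 16 h at 37 C. Dead-cell protease cleavage of bis-AAF-R110 read at Ex/Em 485/520. Normalized to DMSO and 15 uM tetraoctylammonium bromide; AC50 from Hill fits.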

Row | Compound | cytotoxicity (dead cells) | Potency
56 | COc1cc(C=O)ccc1O | 12.8% | –
57 | CCCCC(CC)COC(=O)c1ccccc1C(=O)O (stereo not drawn) | -0.048% | –
58 | O=C(Oc1ccccc1)c1ccccc1O | -11.9% | –
59 | Brc1ccccc1-c1ccccc1 | 1.48% | –
60 | CC(C)C(C)(C)C(C)(C)C(C)(C)S | -8.11% | –
61 | Cc1cc(C(C)(C)C)c(O)c(C(C)(C)C)c1 | -22.8% | –
62 | O=C(c1ccccc1)c1ccccc1 | 1.77% | –
63 | C1=CC2C3C=CC(C3)C2C1 (stereo not drawn) | 10.2% | –
64 | CC(C)(c1ccc(O)cc1)c1ccc(O)cc1 | – | inactive
65 | CCCC(=O)c1cc(O)c(O)cc1O | -6.34% | –
66 | Oc1ccccc1 | 3.04% | –
67 | c1ccc2occc2c1 | -19.2% | –
68 | Cc1ccc(O)cc1 | 0.701% | –
69 | OCc1c[nH]c2ccccc12 | 4.6% | –
70 | CCCCCCCCCCCCCCCC[n+]1ccccc1 | – | 10 µM (active)
71 | Nc1c2ccccc2nc2ccccc12 | – | 12.6 µM (active)
72 | O=C(NO)c1ccccc1 | -7.15% | –
73 | Nc1cccc2c(N)cccc12 | -9.31% | –
74 | CC(C)(C)c1ccc(O)c(O)c1 | 27.7% | –

Test system: not listed separately
Experiment: MultiTox-Fluor Cytotoxicity Assay - LYMP1-001 - Live Cells (AID 947); also: potency is read from the fitted curve at half-maximal effect;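 as to activity change, negative = cytotoxicity: 0% = DMSO only and full inhibition = tetraoctylammonium bromide control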
Details: LYMP1-001 lymphoblastoid cells, live-cell protease fluorescence viability; series mostly up to 92.2 µM; activity change, negative = cytotoxicity: at the top concentration

Row | Compound | activity change, negative = cytotoxicity | Potency
75 | COc1cc(C=O)ccc1O | 7.91% | –
76 | CCCCC(CC)COC(=O)c1ccccc1C(=O)O (stereo not drawn) | -0.512% | –
77 | O=C(Oc1ccccc1)c1ccccc1O | -13.4% | –
78 | Brc1ccccc1-c1ccccc1 | 1.23% | –
79 | CC(C)C(C)(C)C(C)(C)C(C)(C)S | -17.2% | –
80 | Cc1cc(C(C)(C)C)c(O)c(C(C)(C)C)c1 | -20.1% | –
81 | O=C(c1ccccc1)c1ccccc1 | 10.8% | –
82 | C1=CC2C3C=CC(C3)C2C1 (stereo not drawn) | -3.76% | –
83 | CC(C)(c1ccc(O)cc1)c1ccc(O)cc1 | – | inactive
84 | CCCC(=O)c1cc(O)c(O)cc1O | -29.7% | –
85 | Oc1ccccc1 | 9.21% | –
86 | c1ccc2occc2c1 | 6.16% | –
87 | Cc1ccc(O)cc1 | -6.79% | –
88 | OCc1c[nH]c2ccccc12 | 8.56% | –
89 | CCCCCCCCCCCCCCCC[n+]1ccccc1 | – | 20 µM (active)
90 | CC(=O)OC/C=C(C)/C=C/C=C(C)/C=C/C1=C(C)CCCC1(C)C | -1.53% | –
91 | Nc1c2ccccc2nc2ccccc12 | 21.2% | –
92 | O=C(NO)c1ccccc1 | -21.6% | –
93 | CC(C)(C)c1ccc(O)c(O)c1 | -1.75% | –

Source: PubChem BioAssay (NCATS)
